Test results published in PubChem BioAssay (Tox21).
Records with an inconclusive call do not appear. Calls of active or inactive are those of the source. Unless noted, calls follow the shape of the dose curve; as a rule, active = well fitted curve in the direction sought with a large enough effect in the repeat runs; inconclusive = weak or mixed curves; inactive = no such curve, though single readings can be large; an effect the other way counts as inactive or inconclusive.

How the values were obtained:
[1] = qHTS assay to identify small molecule agonists of the estrogen related receptor (ERR) signaling pathway from Tox21 library (AID 1224849; calls by dose curve; also: nearly all actives have a fitted effect of over 15% in size)
How it was run: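 ERR reporter cell line (NTP) seeded, rested 6 h at 37 C/5% CO2, then pinned with Tox21 compounds in DMSO. After 18 h at 37 C, ONE-Glo luciferase luminescence was read following 30 min at room temperature.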

[2] = qHTS RealTime-Glo MT Cell Viability Assay in HepG2 cells - 24 hour (AID 1224867); also: nearly all actives have a fitted effect of over 50% in size
How it was run: (§1)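 Compound treatment began 5 h after plating HepG2 cells (600/well) with NanoLuc luciferase and prosubstrate. Plates stayed at 37 C for 40 h; luminescence was captured at six time points, 0 h through 40 h.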

[3] = qHTS RealTime-Glo MT Cell Viability Assay in HEK293 cells - 32 hour (AID 1224868); also: nearly all actives have a fitted effect of over 50% in size; also: potency is read from the fitted curve at half-maximal effect; as to activity change, negative = cytotoxic: top concentration of the series differs between compounds
How it was run: (§2)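 Quantitative high-throughput screen of the Tox21 10K library in HEK293: cells and RealTime-Glo reagents plated together, compound added at 5 h, luminescence monitored through 40 h at 37 C.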

[4] = A CellTox Green Cytotoxicity Assay to monitor cytotoxicity in HEK293 cells - 0 hour (AID 1224869); also: nearly all actives have a fitted effect of over 50% in size
How it was run: (§3)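 HEK293 cells premixed with CellTox Green dye were seeded at 600 cells/well and left 5 h at 37 C/5% CO2 before pin transfer of 23 nL compound in DMSO. Fluorescence from dye bound to dead-cell DNA was read during 40 h treatment.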

[5] = qHTS RealTime-Glo MT Cell Viability Assay in HepG2 cells - 40 hour (AID 1224870); also: nearly all actives have a fitted effect of over 50% in size
How it was run: (§4)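 Real-time viability: cells seeded at 600 per well together with NanoLuc and cell-permeant prosubstrate, compounds added after 5 h incubation. Luminescence tracked at 0, 8, 16, 24, 32 and 40 h of exposure.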

[6] = A CellTox Green Cytotoxicity Assay to monitor cytotoxicity in HEK293 cells - 40 hour (AID 1224871); also: nearly all actives have a fitted effect of over 45% in size
How it was run: as §3

[7] = qHTS RealTime-Glo MT Cell Viability Assay in HEK293 cells - 16 hour (AID 1224872); also: nearly all actives have a fitted effect of over 50% in size; also: potency is read from the fitted curve at half-maximal effect; as to activity change, negative = cytotoxicity: top concentration of the series differs between compounds
How it was run: as §2

[8] = qHTS RealTime-Glo MT Cell Viability Assay in HepG2 cells - 8 hour (AID 1224873); also: nearly all actives have a fitted effect of over 55% in size
How it was run: as §4

[9] = qHTS RealTime-Glo MT Cell Viability Assay in HEK293 cells - 40 hour (AID 1224874); details: RealTime-Glo luminescence; max response: active compounds read low; also: nearly all actives have a fitted effect of over 50% in size; also: potency is read from the fitted curve at half-maximal effect
How it was run: (§5)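 HEK293 cells mixed with RealTime-Glo reagents (NanoLuc plus cell-permeant prosubstrate) at 600 cells/well, preincubated 5 h at 37 C/5% CO2, then given 23 nL compound in DMSO. Nonlytic luminescence from viable cells was read at 0, 8, 16, 24, 32 and 40 h.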

[10] = A CellTox Green Cytotoxicity Assay to monitor cytotoxicity in HEK293 cells - 24 hour (AID 1224875); also: series mostly up to about 77 µM; nearly all actives have a fitted effect of over 45% in size
How it was run: as §3

[11] = A CellTox Green Cytotoxicity Assay to monitor cytotoxicity in HepG2 cells - 16 hour (AID 1224876); also: nearly all actives have a fitted effect of over 45% in size
How it was run: (§6)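 HepG2 cells were seeded together with the CellTox Green dye at 600 cells/well, left 5 h at 37 C/5% CO2, then given compounds in DMSO. Fluorescence from dye bound to dead-cell DNA was read repeatedly over 40 h of treatment at 37 C.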

[12] = qHTS RealTime-Glo MT Cell Viability Assay in HepG2 cells - 32 hour (AID 1224877); also: nearly all actives have a fitted effect of over 55% in size
How it was run: as §1

[13] = A CellTox Green Cytotoxicity Assay to monitor cytotoxicity in HepG2 cells - 24 hour (AID 1224878); also: nearly all actives have a fitted effect of over 45% in size
How it was run: as §6

[14] = A CellTox Green Cytotoxicity Assay to monitor cytotoxicity in HepG2 cells - 40 hour (AID 1224879); also: nearly all actives have a fitted effect of over 40% in size
How it was run: as §6

[15] = qHTS RealTime-Glo MT Cell Viability Assay in HEK293 cells - 0 hour (AID 1224880)
How it was run: as §5

[16] = A CellTox Green Cytotoxicity Assay to monitor cytotoxicity in HEK293 cells - 32 hour (AID 1224881); also: nearly all actives have a fitted effect of over 40% in size
How it was run: as §3

[17] = A CellTox Green Cytotoxicity Assay to monitor cytotoxicity in HepG2 cells - 0 hour (AID 1224882); also: nearly all actives have a fitted effect of over 35% in size
How it was run: as §6

[18] = A CellTox Green Cytotoxicity Assay to monitor cytotoxicity in HepG2 cells - 32 hour (AID 1224883); also: nearly all actives have a fitted effect of over 50% in size
How it was run: as §6

[19] = A CellTox Green Cytotoxicity Assay to monitor cytotoxicity in HEK293 cells - 8 hour (AID 1224884); also: nearly all actives have a fitted effect of over 35% in size
How it was run: as §3

[20] = qHTS RealTime-Glo MT Cell Viability Assay in HepG2 cells - 16 hour (AID 1224885); also: nearly all actives have a fitted effect of over 50% in size
How it was run: as §1
% is scaled to controls: 0 for no effect and ±100 for the full control effect.

COc1cccc2sc(N)nc12
inactive: outcome [1] | outcome [2] | Potency [3] | Potency [4] | outcome [5] | Potency [6] | Potency [7] | outcome [8] | max response [9] -6.71% | Potency [10] | Potency [11] | outcome [12] | Potency [13] | Potency [14] | outcome [15] | Potency [16] | Potency [17] | Potency [18] | Potency [19] | outcome [20]

C=CCOc1c(Br)cc(Br)cc1Br
inactive: outcome [1] | outcome [2] | Potency [3] | Potency [4] | outcome [5] | Potency [6] | Potency [7] | outcome [8] | max response [9] 2.02% | Potency [10] | Potency [11] | outcome [12] | Potency [13] | Potency [14] | outcome [15] | Potency [16] | Potency [17] | Potency [18] | outcome [20]

Cc1nc2n(c(=O)c1CCN1CCC(C(=O)c3ccc(F)cc3)CC1)CCS2
inactive: outcome [1] | outcome [2] | Potency [4] | outcome [5] | Potency [6] | outcome [8] | Potency [10] | Potency [11] | outcome [12] | Potency [13] | Potency [14] | outcome [15] | Potency [16] | Potency [17] | Potency [18] | Potency [19] | outcome [20]
active: Potency [3] 5.35 µM | Potency [7] 9.52 µM | Potency [9] 6.01 µM

CC(C)(C)NCCO
inactive: outcome [1] | outcome [2] | Potency [3] | Potency [4] | outcome [5] | Potency [6] | Potency [7] | outcome [8] | max response [9] 6.71% | Potency [10] | Potency [11] | outcome [12] | Potency [13] | Potency [14] | outcome [15] | Potency [16] | Potency [17] | Potency [18] | outcome [20]

O=C(O)CCNC(=O)c1ccccc1
inactive: outcome [1] | outcome [2] | Potency [3] | Potency [4] | outcome [5] | Potency [6] | Potency [7] | outcome [8] | max response [9] -0.231% | Potency [10] | Potency [11] | outcome [12] | Potency [13] | Potency [14] | outcome [15] | Potency [16] | Potency [17] | Potency [18] | Potency [19] | outcome [20]

CC(C)C(=O)c1ccccc1
inactive: outcome [1] | outcome [2] | Potency [3] | Potency [4] | outcome [5] | Potency [6] | Potency [7] | outcome [8] | max response [9] -17.8% | Potency [10] | Potency [11] | outcome [12] | Potency [13] | Potency [14] | outcome [15] | Potency [16] | Potency [18] | Potency [19] | outcome [20]

O=C(O)c1ccc(OCCN2CCCCC2)cc1
inactive: outcome [1] | outcome [2] | Potency [3] | Potency [4] | outcome [5] | Potency [6] | Potency [7] | outcome [8] | max response [9] 5.16% | Potency [10] | Potency [11] | outcome [12] | Potency [13] | Potency [14] | outcome [15] | Potency [16] | Potency [17] | Potency [18] | Potency [19] | outcome [20]

COc1cc(C=O)ccc1OC(=O)C(C)C
inactive: outcome [1] | outcome [2] | Potency [3] | Potency [4] | outcome [5] | Potency [6] | Potency [7] | outcome [8] | max response [9] -2% | Potency [11] | outcome [12] | Potency [13] | Potency [14] | outcome [15] | Potency [16] | Potency [17] | Potency [18] | Potency [19] | outcome [20]

O=P(O)(O)OCC(O)CO (centres undefined)
inactive: outcome [1] | outcome [2] | Potency [3] | Potency [4] | outcome [5] | Potency [6] | Potency [7] | outcome [8] | max response [9] -2.63% | Potency [10] | Potency [11] | outcome [12] | Potency [13] | Potency [14] | outcome [15] | Potency [16] | Potency [17] | Potency [18] | Potency [19] | outcome [20]

NC(=O)NNC(N)=O
inactive: outcome [1] | outcome [2] | Potency [3] | Potency [4] | Potency [6] | Potency [7] | outcome [8] | max response [9] 19.6% | Potency [10] | Potency [11] | outcome [12] | Potency [13] | Potency [14] | outcome [15] | Potency [16] | Potency [17] | Potency [18] | outcome [20]

O=CO
inactive: activity change, positive = activation [1] -1.2% [at 8.39 µM] | activity change, negative = cytotoxicity [2] 0.773% [at 6.97 µM] | cytotoxicity [4] -3.71% [at 6.97 µM] | activity change, negative = cytotoxic [5] 17.5% [at 6.97 µM] | activity change, negative = cytotoxicity [7] 2.46% [at 6.97 µM] | viability change, negative = cytotoxic [8] -8.93% [at 6.97 µM] | max response [9] -0.6% | cytotoxicity increase [11] -13.8% [at 6.97 µM] | activity change, negative = cytotoxic [12] 7.5% [at 6.97 µM] | cytotoxicity [13] -17.2% [at 6.97 µM] | cytotoxicity increase [14] -21.3% [at 6.97 µM] | activity change, negative = cytotoxicity [15] 3.48% [at 6.97 µM] | cytotoxicity [17] -9.11% [at 6.97 µM] | cytotoxicity increase [18] -19.2% [at 6.97 µM] | activity change, negative = cytotoxic [20] -5.47% [at 6.97 µM]

F[Si-2](F)(F)(F)(F)F
inactive: outcome [1] | outcome [2] | Potency [4] | outcome [5] | Potency [6] | Potency [7] | outcome [8] | max response [9] -1.11% | Potency [10] | Potency [11] | outcome [12] | Potency [13] | Potency [14] | outcome [15] | Potency [16] | Potency [17] | Potency [18] | outcome [20]

C=CCOC(=O)c1ccc(C(=O)OCC=C)c(C(=O)OCC=C)c1
inactive: outcome [1] | outcome [2] | Potency [3] | outcome [5] | Potency [6] | Potency [7] | outcome [8] | max response [9] 4.3% | Potency [10] | Potency [11] | outcome [12] | Potency [13] | Potency [14] | outcome [15] | Potency [16] | Potency [17] | Potency [18] | Potency [19] | outcome [20]

CCCOCCOCCOCCO
inactive: outcome [1] | outcome [2] | Potency [4] | outcome [5] | Potency [6] | Potency [7] | outcome [8] | max response [9] -22.3% | Potency [11] | outcome [12] | Potency [13] | Potency [14] | outcome [15] | Potency [16] | Potency [17] | Potency [18] | Potency [19] | outcome [20]
